# Measured values as given in PubChem BioAssay (Tox21).
# Results filed as inconclusive are left out. A call without a number means that no potency is given here. Values without a mark were called inactive. Calls of active or inactive are those of the source. Calls come from the whole dose curve; as a rule, active = well fitted activation curve with a large enough effect in the repeat runs; inconclusive = weak or mixed curves; inactive = flat fitted curve, though single readings scatter.
# Test: A CellTox Green Cytotoxicity Assay to monitor cytotoxicity in HepG2 cells - 40 hour (AID 1224879); note: nearly all actives have a fitted effect of over 40% in size
# Conditions: CellTox Green fluorescence; series mostly up to 76.8 µM
# From the text: National Center for Advancing Translational Sciences [NCATS]
# NIH Chemical Genomics Center [NCGC]
# U.S. Environmental Protection Agency [EPA]
# National Institutes of Environmental Health Sciences [NIEHS]
# National Toxicology Program [NTP]
# Cell-based models are critical for drug discovery. Determining the natural cytotoxic effects resulting from test compounds is an essential research activity. A CellTox Green Cytotoxicity Assay to monitor cytotoxicity in real time of continues cell culture during 40 hours of the compound treatment was used to screen Tox21 10K library compounds in HepG2 cells. CellTox Green Cytotoxicity Assay is a nonlytic, homogeneous, biofluorescent method to measure cytotoxicity in cell culture after experimental manipulation. The assay system uses a proprietary asymmetric cyanine dye that is excluded from viable cells but preferentially stains the dead cell's DNA. […] Viable cells produce no appreciable increases in fluorescence. Therefore, the fluorescence signal produced by the binding interaction with dead cell DNA is proportional to cytotoxicity.
# The mixture of HepG2 cell suspension and reagents were dispensed at 600cells/6 ul/well in 1536-well tissue culture treated black solid bottom plates using a Multidrop dispenser. After the assay plates were incubated at a 37 C/5% CO2 incubator for 5 hours, 23 nL of compounds dissolved in DMSO, positive and negative controls was transferred to the assay plate by a pintool work station. The plates were incubated at 37 C for 40 hours. The fluorescence intensity were measured at 0h, 8h, 16h, 24h, 32h and 40h time points using ViewLux plate reader during compound treatment.
Structure (SMILES),Potency,cytotoxicity increase
Cc1nc(C2CCCCC2)c(-c2ccc(S(N)(=O)=O)c(F)c2)o1,inactive,
CCCn1cc[n+](C)c1C,inactive,
CC(C)[C@H]1CC[C@@H](C)CC1=O,inactive,
CC1(C)[C@@H]2CC[C@@]1(C)[C@H](O)C2,inactive,
C[N+]1(C)[C@@H]2CC(OC(=O)[C@H](CO)c3ccccc3)C[C@H]1[C@@H]1O[C@@H]12 (stereo not given in full),inactive,
CC(C)(CCC(=O)O)C(=O)O,inactive,
NC(=O)N[C@@H](CCC(=O)O)C(=O)O,inactive,
OCCCCCO,inactive,
CN1C(C)(C)CC(O)CC1(C)C,inactive,
CCCCOCCOC(=O)CCCCCCCCC(=O)OCCOCCCC,inactive,
CC(CC=O)CC(C)(C)C (stereo not given),inactive,
N[C@H](C(=O)O)[C@@H](O)c1ccc(O)c(O)c1,inactive,
O=CN(CCO)CCO,inactive,
CCO[Si](OCC)(OCC)c1ccccc1,inactive,
CC(C)(C)c1ccc(-c2ccc(C(C)(C)C)cc2)cc1,inactive,
CC[N+](C)(CC)CCOC(=O)C1c2ccccc2Oc2ccccc21,inactive,
Cc1ncc([C@@H](CCCCCCc2ccc3c(n2)NCCC3)CC(=O)O)cn1,inactive,
N[C@@H](CCC(=O)O)C(=O)O,inactive,
c1ccc2sc(SN3CCOCC3)nc2c1,inactive,
Cc1ccc(-c2ncc(Cl)cc2-c2ccc(S(C)(=O)=O)cc2)cn1,inactive,

Structure (SMILES),Potency,cytotoxicity increase
NC(N)=NCCN1CCCCCCC1,,-13% [at 0.29 µM]
CCCCCC(C)N (stereo not given),inactive,
CCCCOCCOC(=O)COc1cc(Cl)c(Cl)cc1Cl,inactive,
CCCCCCCCCCCCCCC(=O)O,inactive,
CC(C)NNC(=O)c1ccncc1,inactive,
C[N+](C)(C)CCCCCCCCCC[N+](C)(C)C,inactive,
CCCCCCCCCCCCSC,inactive,
O=C(CO)[C@@H](O)[C@H](O)[C@H](O)CO,inactive,
COc1ccnc(CS(=O)c2nc3cc(OC(F)F)ccc3[nH]2)c1OC (stereo not given),inactive,
CC(=O)c1cnccn1,inactive,
CN1CCN(c2cc3c(nn2)Oc2ccccc2N3C)CC1,,-1.51% [at 15.8 µM]
O=S(=O)(O)c1cccc2ccccc12,inactive,
c1ccc(Cc2ccccc2)cc1,inactive,
CCOC(=O)COC(=O)c1ccccc1C(=O)OCC,inactive,
CC[C@H]1OC(=O)[C@H](C)[C@@H](O[C@H]2C[C@@](C)(OC)[C@@H](O)[C@H](C)O2)[C@H](C)[C@@H](O[C@@H]2O[C@H](C)C[C@H](N(C)C)[C@H]2O)[C@](C)(OC)C[C@@H](C)C(=O)[C@H](C)[C@@H](O)[C@]1(C)O,inactive,
CC1=C(C/C=C(\C)CCC[C@H](C)CCC[C@H](C)CCCC(C)C)C(=O)c2ccccc2C1=O,inactive,
FB(F)F,inactive,
CCNS(=O)(=O)c1ccc(C)cc1,inactive,
CNCCO,inactive,
Cc1ccccc1N=C(N)N=C(N)N,inactive,
